According to the supplement of paper PMC8728848:
This excerpt belongs to a sample that is enriched for the strongest signals.

Legend:
Test in all cases: glycan array binding signal (z-score within array); higher = stronger binding
Conditions in all cases: glycan notation: IUPAC condensed, linker removed
Fuc(a1-2)Gal = target: Fuc(a1-2)Gal
How it was run: (§1)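 The Consortium for Functional Glycomics database supplied 3228 glycan arrays, of which those lacking an available protein sequence were dropped. The binding signal, a within-array Z-score, was averaged across arrays of the same protein sequence and across linkers. Negative scores can be read as non-binding.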

[1] = target: Fuc(a1-2)Gal(b1-3)GalNAc(a1-3)[Fuc(a1-2)]Gal(b1-4)GlcNAc
How it was run: as §1

[2] = target: Fuc(a1-2)Gal(b1-3)[Fuc(a1-4)]GlcNAc(b1-3)[Gal(b1-4)GlcNAc(b1-6)]Gal(b1-4)Glc
How it was run: as §1

[3] = target: Fuc(a1-2)Gal(b1-4)GlcNAc(b1-2)Man(a1-3)[Fuc(a1-2)Gal(b1-4)GlcNAc(b1-2)Man(a1-6)]Man(b1-4)GlcNAc(b1-4)[Fuc(a1-6)]GlcNAc
How it was run: as §1

[4] = target: Fuc(a1-2)Gal(b1-4)GlcNAc(b1-3)[Fuc(a1-3)[Gal(b1-4)]GlcNAc(b1-6)]Gal(b1-4)Glc
How it was run: as §1

[5] = target: Fuc(a1-2)Gal(b1-4)GlcNAc(b1-6)GalNAc
How it was run: as §1

[6] = target: Fuc(a1-2)Gal(b1-4)[Fuc(a1-3)]GlcNAc(b1-2)Man(a1-3)[Fuc(a1-2)Gal(b1-4)[Fuc(a1-3)]GlcNAc(b1-2)Man(a1-6)]Man(b1-4)GlcNAc(b1-4)[Fuc(a1-6)]GlcNAc
How it was run: as §1

[7] = target: Fuc(a1-2)[Gal(a1-3)]Gal(b1-3)GlcNAc(b1-2)Man(a1-3)[Fuc(a1-2)[Gal(a1-3)]Gal(b1-3)GlcNAc(b1-2)Man(a1-6)]Man(b1-4)GlcNAc(b1-4)GlcNAc
How it was run: as §1

[8] = target: Fuc(a1-2)[Gal(a1-3)]Gal(b1-3)GlcNAc(b1-6)GalNAc
How it was run: as §1

[9] = target: Fuc(a1-2)[Gal(a1-3)]Gal(b1-4)GlcNAc
How it was run: as §1

[10] = target: Fuc(a1-2)[GalNAc(a1-3)]Gal(b1-4)GlcNAc(b1-2)Man(a1-3)[Fuc(a1-2)[GalNAc(a1-3)]Gal(b1-4)GlcNAc(b1-2)Man(a1-6)]Man(b1-4)GlcNAc(b1-4)[Fuc(a1-6)]GlcNAc
How it was run: as §1

[11] = target: Fuc(a1-2)[GalNAc(a1-3)]Gal(b1-4)[Fuc(a1-3)]GlcNAc(b1-3)GalNAc
How it was run: as §1

[12] = target: Fuc(a1-3)[Gal(b1-4)]GlcNAc(b1-6)GalNAc
How it was run: as §1

[13] = target: Gal(a1-3)Gal(b1-4)GlcNAc(b1-2)Man
How it was run: as §1

[14] = target: Gal(b1-3)GalNAc(b1-4)Gal(b1-4)Glc
How it was run: as §1

[15] = target: Gal(b1-3)[Neu5Ac(b2-6)]GalNAc
How it was run: as §1

Gal(b1-4)GlcNAc(b1-2)Man = target: Gal(b1-4)GlcNAc(b1-2)Man
How it was run: as §1

[16] = target: Gal(b1-4)GlcNAc(b1-2)Man(a1-3)[Gal(b1-4)GlcNAc(b1-2)Man(a1-6)]Man(b1-4)GlcNAc(b1-4)[Fuc(a1-6)]GlcNAc
How it was run: as §1

[17] = target: Gal(b1-4)GlcNAc(b1-2)[Gal(b1-4)GlcNAc(b1-4)]Man(a1-3)[Gal(b1-4)GlcNAc(b1-2)[Gal(b1-4)GlcNAc(b1-6)]Man(a1-6)]Man(b1-4)GlcNAc(b1-4)GlcNAc
How it was run: as §1

[18] = target: Gal(b1-4)GlcNAc(b1-2)[Gal(b1-4)GlcNAc(b1-6)]Man(a1-6)[Gal(b1-4)GlcNAc(b1-2)Man(a1-3)]Man(b1-4)GlcNAc(b1-4)[Fuc(a1-6)]GlcNAc
How it was run: as §1

[19] = target: Gal(b1-4)GlcNAc(b1-3)Gal(b1-4)GlcNAc(b1-2)Man(a1-3)[Gal(b1-4)GlcNAc(b1-3)Gal(b1-4)GlcNAc(b1-2)Man(a1-6)]Man(b1-4)GlcNAc(b1-4)[Fuc(a1-6)]GlcNAc
How it was run: as §1

[20] = target: Gal(b1-4)GlcNAc(b1-3)Gal(b1-4)GlcNAc(b1-2)[Gal(b1-4)GlcNAc(b1-3)Gal(b1-4)GlcNAc(b1-6)]Man(a1-6)[Gal(b1-4)GlcNAc(b1-3)Gal(b1-4)GlcNAc(b1-2)Man(a1-3)]Man(b1-4)GlcNAc(b1-4)[Fuc(a1-6)]GlcNAc
How it was run: as §1

[21] = target: Gal(b1-4)GlcNAc(b1-3)Gal(b1-4)GlcNAc(b1-3)Gal(b1-4)GlcNAc(b1-2)[Gal(b1-4)GlcNAc(b1-3)Gal(b1-4)GlcNAc(b1-3)Gal(b1-4)GlcNAc(b1-6)]Man(a1-6)[Gal(b1-4)GlcNAc(b1-3)Gal(b1-4)GlcNAc(b1-3)Gal(b1-4)GlcNAc(b1-2)Man(a1-3)]Man(b1-4)GlcNAc(b1-4)[Fuc(a1-6)]GlcNAc
How it was run: as §1

[22] = target: Gal(b1-4)GlcNAc(b1-3)Gal(b1-4)GlcNAc(b1-3)Gal(b1-4)GlcNAc(b1-3)Gal(b1-4)GlcNAc(b1-2)Man(a1-3)[Gal(b1-4)GlcNAc(b1-3)Gal(b1-4)GlcNAc(b1-3)Gal(b1-4)GlcNAc(b1-3)Gal(b1-4)GlcNAc(b1-2)Man(a1-6)]Man(b1-4)GlcNAc(b1-4)GlcNAc
How it was run: as §1

[23] = target: Gal(b1-4)GlcNAc(b1-3)Gal(b1-4)GlcNAc(b1-3)Gal(b1-4)GlcNAc(b1-3)Gal(b1-4)GlcNAc(b1-2)[Gal(b1-4)GlcNAc(b1-3)Gal(b1-4)GlcNAc(b1-3)Gal(b1-4)GlcNAc(b1-3)Gal(b1-4)GlcNAc(b1-6)]Man(a1-6)[Gal(b1-4)GlcNAc(b1-3)Gal(b1-4)GlcNAc(b1-3)Gal(b1-4)GlcNAc(b1-3)Gal(b1-4)GlcNAc(b1-2)Man(a1-3)]Man(b1-4)GlcNAc(b1-4)[Fuc(a1-6)]GlcNAc
How it was run: as §1

B1: ECL (Erythrina cristagalli), Q6YD91 (protein)
chain: VETISFSFSEFEPGNNDLTLQGAAIITQSGVLQLTKINQNGMPAWDSTGRTLYTKPVHIWDMTTGTVASFETRFSFSIEQPYTRPLPADGLVFFMGPTKSKPAQGYGYLGVFNNSKQDNSYQTLAVEFDTFSNPWDPPQVPHIGIDVNSIRSIKTQPFQLDNGQVANVVIKYDASSKILLAVLVYPSSGAIYTIAEIVDVKQVLPEWVDVGLSGATGAQRDAAETHDVYSWSFHASLPETND
- glycan array binding signal (z-score) (Fuc(a1-2)Gal): -0.188
- glycan array binding signal (z-score) [1]: -0.443
- glycan array binding signal (z-score) [2]: -0.094
- glycan array binding signal (z-score) [3]: -0.031
- glycan array binding signal (z-score) [4]: 0.053
- glycan array binding signal (z-score) [5]: -0.165
- glycan array binding signal (z-score) [6]: -0.185
- glycan array binding signal (z-score) [7]: -0.173
- glycan array binding signal (z-score) [8]: -0.206
- glycan array binding signal (z-score) [9]: -0.306
- glycan array binding signal (z-score) [10]: -0.274
- glycan array binding signal (z-score) [11]: 0.775
- glycan array binding signal (z-score) [12]: 0.251
- glycan array binding signal (z-score) [13]: -0.116
- glycan array binding signal (z-score) [14]: -0.141
- glycan array binding signal (z-score) [15]: -0.546
- glycan array binding signal (z-score) (Gal(b1-4)GlcNAc(b1-2)Man): -0.311
- glycan array binding signal (z-score) [16]: 0.114
- glycan array binding signal (z-score) [17]: 4.03
- glycan array binding signal (z-score) [18]: 5.09
- glycan array binding signal (z-score) [19]: 4.13
- glycan array binding signal (z-score) [20]: 6.18
- glycan array binding signal (z-score) [21]: 5.28
- glycan array binding signal (z-score) [22]: 3.58
- glycan array binding signal (z-score) [23]: 5.63
